This passage reports Potency results from PubChem BioAssay (NCATS).

What all share (assay): qHTS profiling for inhibitors of Plasmodium falciparum proliferation (AID 504749); also: nearly all actives have a fitted effect of over 60% in size
Common to all, as to settings: P. falciparum in erythrocytes, SYBR Green DNA, 72 h; series mostly up to 28.7 µM

One test concerns CP237. The method in brief: (§1)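 Each compound contacts P. falciparum-infected red blood cells for 72 h at 37 C; lysis buffer (Tris, EDTA, saponin, Triton X, SYBR Green I) is added and fluorescence measured next morning; values normalized to controls.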
A further test concerns CP247. Summed up: as §1
The next test concerns CP250. Summed up:
as §1

The subject of another test is CP217. The method in brief:
as §1

Another test deals with CP238. The method in brief: as §1
Another test deals with CP252. Summed up:
as §1

For a further test, the system named is CP203. Summed up: as §1
The next test relates to CP215. The method in brief:
as §1

The test system of the next test is CP201. Summed up: as §1
A further test relates to CP211. The method in brief: as §1

Results filed as inconclusive are left out. The source made the active and inactive calls. Calls follow the shape of the dose curve; as a rule, active = well fitted inhibition curve with a large enough effect; inconclusive = small, poorly fitted or top-dose-only effect; inactive = flat fitted curve, though single readings scatter.
Potency is read from the fitted curve at half-maximal effect.

In the case of `COc1cc(C(=O)OCCCN2CCCN(CCCOC(=O)c3cc(OC)c(OC)c(OC)c3)CC2)cc(OC)c1OC`, the Potency with CP237 is 6.31 µM (active); in the test on CP247 it was 7.94 µM (active); with CP250 it was 10 µM (active).
Consider `CCC(=O)c1ccc2c(c1)N(CCCN(C)C)c1ccccc1S2`, for which the Potency result with CP250 is “inactive”.
For `NC(N)=NC(=O)Cc1c(Cl)cccc1Cl`, the Potency was 6.31 µM (active) with CP217 and 7.08 µM (active) in the test with CP250. Further, in the test with CP238, the Potency entry is “inactive”.
As to `CCOC(=O)C1=C(C)NC(C)=C(C(=O)OC)C1c1cccc([N+](=O)[O-])c1` (stereo unspecified), the Potency in the test on CP237 was 12.6 µM (active); in the test on CP238, 10 µM (active); with CP252 it was 11.2 µM (active).
Consider `CC1=C(C)C(=O)C(CCCCC#CCCCC#CCO)=C(C)C1=O`, for which the figures for the Potency in the test on CP203, in the test with CP215 and with CP217 were 15.1 µM (active), 15.1 µM (active) and 10 µM (active), respectively.
As for `CN(C)CC/C=C1\c2ccccc2COc2ccccc21`, the Potency in the test on CP203 was 13.5 µM (active). Further, in the test with CP250, the Potency result was “inactive”.
Consider `CC(C)(C)c1ccc(C(=O)CCCN2CCC(OC(c3ccccc3)c3ccccc3)CC2)cc1`, for which the Potency is 7.94 µM (active) with CP217, 11.2 µM (active) in the test with CP237, 11.2 µM (active) with CP238 and 10 µM (active) in the test with CP252.
In the case of `COC(=O)[C@H]1[C@H]2C[C@@H]3c4[nH]c5cc(OC)ccc5c4CCN3C[C@H]2C[C@@H](OC(=O)c2cc(OC)c(OC)c(OC)c2)[C@@H]1OC`, the Potency is 12 µM (active) with CP201; 6.75 µM (active) in the test with CP211; 9.53 µM (active) in the test on CP215; 11.2 µM (active) in the test with CP217; 11.2 µM (active) in the test with CP237; 11.2 µM (active) in the test on CP238. For the same compound, the Potency with CP247 and in the test with CP252 was 11.2 µM (active) in each case.
Regarding `NC(=O)N1c2ccccc2C=Cc2ccccc21`, the Potency entry in the test with CP201, with CP215, in the test with CP217, with CP237, in the test with CP238 and with CP247 was “inactive” each time. For the same compound, the Potency result in the test with CP250 and with CP252 was “inactive” each time.
Regarding `Cc1nc2sccn2c(=O)c1CCN1CCC(=C(c2ccc(F)cc2)c2ccc(F)cc2)CC1`, the Potency entry in the test on CP201 and with CP211 was “inactive” throughout.
Regarding `CN(C)CCCN1c2ccccc2Sc2ccc(C(F)(F)F)cc21`, the Potency entry in the test with CP201, in the test on CP211, in the test with CP238, in the test with CP247, in the test with CP250 and in the test with CP252 was “inactive” throughout.
On to `CN1C[C@H](C(=O)N[C@]2(C)O[C@@]3(O)[C@@H]4CCCN4C(=O)[C@H](Cc4ccccc4)N3C2=O)C[C@@H]2c3cccc4[nH]cc(c34)C[C@H]21`, for which the Potency in the test on CP203 is 10.7 µM (active); in the test with CP211 it was 12 µM (active); with CP215, 13.5 µM (active).
With `CCCC(C(=O)OCCN(CC)CC)(c1ccccc1)c1ccccc1`, the Potency in the test with CP203 was 12 µM (active); in the test with CP215, 12 µM (active); in the test on CP237 it was 10 µM (active); with CP247 it was 8.91 µM (active).
`CNCCC(Oc1ccccc1OC)c1ccccc1` (stereo unspecified): the Potency result in the test with CP211, in the test with CP215, in the test on CP237 and in the test on CP250 was “inactive” throughout.
Take `CN(C)C(=O)Oc1cccc([N+](C)(C)C)c1`: the Potency result in the test with CP201, in the test on CP211, in the test with CP217, in the test on CP237, with CP238 and in the test on CP247 was “inactive” in each case. In addition, the Potency entry with CP250 and in the test on CP252 was “inactive” throughout.
For the compound `CCOC(=O)C1=C(C)NC(C)=C(C(=O)OC)C1c1cccc(Cl)c1Cl` (stereo unspecified), the Potency entry with CP201, in the test with CP211, in the test with CP217, with CP237, with CP238 and in the test on CP247 was “inactive” throughout. The Potency entry in the test with CP250 and with CP252 was “inactive” each time.
In the case of `NC1=NCC2c3ccccc3Cc3ccccc3N12` (stereo unspecified), the Potency result in the test on CP201, with CP211, in the test on CP217, in the test with CP237, in the test with CP238 and with CP247 was “inactive” in each case. Further, the Potency result with CP250 and in the test on CP252 was “inactive” in each case.
With `O=C(CCCN1CCC(O)(c2cccc(C(F)(F)F)c2)CC1)c1ccc(F)cc1`, in the test with CP201, the Potency entry is “inactive”. Further, the Potency is 10.7 µM (active) with CP215; 7.94 µM (active) in the test on CP237; 12.6 µM (active) with CP238; 7.08 µM (active) with CP247; 10 µM (active) in the test with CP250.
As to `CC(C)[N+](C)(CCOC(=O)C1c2ccccc2Oc2ccccc21)C(C)C`, the Potency result with CP201, in the test on CP211 and with CP215 was “inactive” each time.
Consider `CCCN1C[C@H](CSC)C[C@@H]2c3cccc4[nH]cc(c34)C[C@H]21`, for which the Potency entry with CP201, in the test on CP215 and in the test with CP250 was “inactive” each time.
As for `CN(C)C/C=C(/c1ccc(Br)cc1)c1cccnc1`, the Potency entry with CP201, in the test on CP215, in the test with CP217, with CP238, in the test with CP247 and in the test with CP250 was “inactive” in each case. Also, in the test on CP252, the Potency result was “inactive”.
As for `COCCOC(=O)C1=C(C)NC(C)=C(C(=O)OC(C)C)C1c1cccc([N+](=O)[O-])c1` (stereo unspecified), the Potency in the test on CP203 was 12 µM (active). Besides, in the test on CP250, the Potency result was “inactive”.
Take `C[n+]1cc2c3c(ccc2c2ccc4cc5c(cc4c21)OCO5)OCO3`: the Potency entry with CP201, in the test with CP211, with CP215, in the test on CP237, in the test on CP238 and with CP250 was “inactive” in each case.
On to `CCc1cccc(N(C)C(N)=Nc2cccc3ccccc23)c1`, for which the Potency in the test on CP203 was 4.78 µM (active).
As for `CN(C)CCOC(=O)COc1ccc(Cl)cc1`, the Potency result in the test with CP201, in the test on CP211, in the test on CP215, in the test on CP217, in the test with CP238 and in the test with CP250 was “inactive” throughout. The Potency result in the test on CP252 was “inactive”.
Take `CC(C)COCC(CN(Cc1ccccc1)c1ccccc1)N1CCCC1` (stereo unspecified): the Potency entry with CP211, with CP217, with CP238, in the test on CP247, in the test with CP250 and in the test on CP252 was “inactive” in each case. Also, the Potency with CP215 is 7.57 µM (active); with CP237, 5.01 µM (active).
For the compound `CCN(CC)CCNC(=O)c1cc(S(C)(=O)=O)ccc1OC`, the Potency entry with CP217, in the test on CP237, in the test on CP238, with CP247, with CP250 and with CP252 was “inactive” in each case.
`OCCN1CCN(CCCN2c3ccccc3C=Cc3ccccc32)CC1`: the Potency is 6.75 µM (active) with CP203; 12 µM (active) with CP211; 8.49 µM (active) with CP215; 7.08 µM (active) in the test with CP217; 5.01 µM (active) in the test with CP237; 11.2 µM (active) with CP238. The Potency in the test with CP247 was 5.01 µM (active); with CP250, 6.31 µM (active); in the test with CP252, 6.31 µM (active).
